# Results: article PMC11062922 (Nature Chemical Biology, 2023)
# Read-outs that look alike come from different tables or passages of the source.
# Columns and labels:
# ADCK3 = system: ADCK3; parameters: species or system human, MV4-11 + K-562 + COLO205 + SK-N-BE2 + OVCAR-8; conditions: read-out: apparent Kd, n = 1
# ERCC2 = system: ERCC2; parameters: species or system human, MV4-11 + K-562 + COLO205 + SK-N-BE2 + OVCAR-8; conditions: read-out: apparent Kd; compound concentrations:100 nM and 1000 nM (sheet 'Samples'); n = 1
# MAP4K5 = system: MAP4K5; parameters: species or system human, MV4-11 + K-562 + COLO205 + SK-N-BE2 + OVCAR-8; conditions: read-out: apparent Kd; compound concentrations:100 nM and 1000 nM (sheet 'Samples'); n = 1
# AKT1 = system: AKT1; parameters: species or system human, MV4-11 + K-562 + COLO205 + SK-N-BE2 + OVCAR-8; conditions: read-out: apparent Kd; compound concentrations: 100 nM and 1000 nM (sheet 'Samples'), CATDS: 7.0300825665370006E-2; n = 1
# AKT2 = system: AKT2; parameters: species or system human, MV4-11 + K-562 + COLO205 + SK-N-BE2 + OVCAR-8; conditions: read-out: apparent Kd; compound concentrations: 100 nM and 1000 nM (sheet 'Samples'), CATDS: 7.1049746121653101E-2; n = 1
# AKT3 = system: AKT3; parameters: species or system human, MV4-11 + K-562 + COLO205 + SK-N-BE2 + OVCAR-8; conditions: read-out: apparent Kd, compound concentrations: 100 nM and 1000 nM (sheet 'Samples'), n = 1
# CAMK4 = system: CAMK4; parameters: species or system human, MV4-11 + K-562 + COLO205 + SK-N-BE2 + OVCAR-8; conditions: read-out: apparent Kd; compound concentrations: 100 nM and 1000 nM (sheet 'Samples'), CATDS: 6.2704005161184906E-2; n = 1
# CSNK1A1 = system: CSNK1A1; parameters: species or system human, MV4-11 + K-562 + COLO205 + SK-N-BE2 + OVCAR-8; conditions: read-out: apparent Kd; compound concentrations: 100 nM and 1000 nM (sheet 'Samples'), CATDS: 6.8994714696940407E-2; n = 1
# MAP2K1 = system: MAP2K1; parameters: species or system human, MV4-11 + K-562 + COLO205 + SK-N-BE2 + OVCAR-8; conditions: read-out: apparent Kd; compound concentrations: 100 nM and 1000 nM (sheet 'Samples'), CATDS: 7.1306793514003305E-2; n = 1
# MAP2K2 = system: MAP2K2; parameters: species or system human, MV4-11 + K-562 + COLO205 + SK-N-BE2 + OVCAR-8; conditions: read-out: apparent Kd; compound concentrations: 100 nM and 1000 nM (sheet 'Samples'), CATDS: 7.3872380173305399E-2; n = 1
# MAPK9 = system: MAPK9; parameters: species or system human, MV4-11 + K-562 + COLO205 + SK-N-BE2 + OVCAR-8; conditions: read-out: apparent Kd; compound concentrations: 100 nM and 1000 nM (sheet 'Samples'), CATDS: 6.4176537599483302E-2; n = 1
# NQO1 = system: NQO1; parameters: species or system human, MV4-11 + K-562 + COLO205 + SK-N-BE2 + OVCAR-8; conditions: read-out: apparent Kd; compound concentrations: 100 nM and 1000 nM (sheet 'Samples'), CATDS: 8.1829364824624801E-2; n = 1
# PIM2 = system: PIM2; parameters: species or system human, MV4-11 + K-562 + COLO205 + SK-N-BE2 + OVCAR-8; conditions: read-out: apparent Kd; compound concentrations: 100 nM and 1000 nM (sheet 'Samples'), CATDS: 7.6487231298609404E-2; n = 1
# PYGL = system: PYGL; parameters: species or system human, MV4-11 + K-562 + COLO205 + SK-N-BE2 + OVCAR-8; conditions: read-out: apparent Kd; compound concentrations: 100 nM and 1000 nM (sheet 'Samples'), CATDS: 6.9677029727435405E-2; n = 1
# RIOK2 = system: RIOK2; parameters: species or system human, MV4-11 + K-562 + COLO205 + SK-N-BE2 + OVCAR-8; conditions: read-out: apparent Kd; compound concentrations: 100 nM and 1000 nM (sheet 'Samples'), CATDS: 6.63813283152343E-2; n = 1
# SMC4 = system: SMC4; parameters: species or system human, MV4-11 + K-562 + COLO205 + SK-N-BE2 + OVCAR-8; conditions: read-out: apparent Kd; compound concentrations: 100 nM and 1000 nM (sheet 'Samples'), CATDS: 6.4174106680799994E-2; n = 1
# PIK3CB = system: PIK3CB; parameters: species or system human, MV4-11 + K-562 + COLO205 + SK-N-BE2 + OVCAR-8; conditions: read-out: apparent Kd; compound concentrations: 100 nM and 1000 nM (sheet 'Samples'), CATDS: 0.78583542489200198; n = 1
# ADCK1 = system: ADCK1; parameters: species or system human, MV4-11 + K-562 + COLO205 + SK-N-BE2 + OVCAR-8; conditions: read-out: apparent Kd; compound concentrations: 100 nM and 1000 nM (sheet 'Samples'), CATDS: 0.14562784613858401; n = 1
# LIMK1 = system: LIMK1; parameters: species or system human, MV4-11 + K-562 + COLO205 + SK-N-BE2 + OVCAR-8; conditions: read-out: apparent Kd; compound concentrations: 100 nM and 1000 nM (sheet 'Samples'), CATDS: 0.152053831473141; n = 1
# NEK1 = system: NEK1; parameters: species or system human, MV4-11 + K-562 + COLO205 + SK-N-BE2 + OVCAR-8; conditions: read-out: apparent Kd; compound concentrations: 100 nM and 1000 nM (sheet 'Samples'), CATDS: 0.19071251042520401; n = 1
# NEK3 = system: NEK3; parameters: species or system human, MV4-11 + K-562 + COLO205 + SK-N-BE2 + OVCAR-8; conditions: read-out: apparent Kd; compound concentrations: 100 nM and 1000 nM (sheet 'Samples'), CATDS: 0.104444124059675; n = 1
# PIK3CG = system: PIK3CG; parameters: species or system human, MV4-11 + K-562 + COLO205 + SK-N-BE2 + OVCAR-8; conditions: read-out: apparent Kd; compound concentrations: 100 nM and 1000 nM (sheet 'Samples'), CATDS: 0.203728906999049; n = 1
# Q6ZSR9 = Q6ZSR9 (human, UniProt Q6ZSR9); parameters: species or system MV4-11 + K-562 + COLO205 + SK-N-BE2 + OVCAR-8; conditions: read-out: apparent Kd; compound concentrations: 100 nM and 1000 nM (sheet 'Samples'), CATDS: 0.122629729389454; n = 1
# ULK3 = system: ULK3; parameters: species or system human, MV4-11 + K-562 + COLO205 + SK-N-BE2 + OVCAR-8; conditions: read-out: apparent Kd; compound concentrations: 100 nM and 1000 nM (sheet 'Samples'), CATDS: 0.13028538158994399; n = 1
# Sequence of Q6ZSR9 (Q6ZSR9 whole entry, looked up): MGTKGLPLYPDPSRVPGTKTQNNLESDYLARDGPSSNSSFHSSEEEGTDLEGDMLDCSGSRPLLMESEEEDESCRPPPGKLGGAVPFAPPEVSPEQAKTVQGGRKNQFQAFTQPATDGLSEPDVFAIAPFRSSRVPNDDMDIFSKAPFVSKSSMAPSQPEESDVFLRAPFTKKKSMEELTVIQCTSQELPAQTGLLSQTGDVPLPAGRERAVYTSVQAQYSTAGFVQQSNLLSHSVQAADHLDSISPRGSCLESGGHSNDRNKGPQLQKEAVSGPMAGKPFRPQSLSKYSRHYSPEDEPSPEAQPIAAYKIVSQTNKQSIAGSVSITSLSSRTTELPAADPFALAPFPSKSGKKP
structure (smiles),measurement,setting,value
Nc1ncc(-c2cccnc2)c2scc(-c3ccc4c(c3)CCN4C(=O)Cc3ccccc3)c12 [GSK683281A],potency estimated from few doses,ADCK3; compound concentrations:100 nM and 1000 nM (sheet 'Samples'),760 nM
same,potency estimated from few doses,ERCC2,1560 nM
same,potency estimated from few doses,MAP4K5,1560 nM
O=C(NC1CCN(c2ccnc(Nc3ccc(F)cc3)n2)C1)c1cc2ccccc2s1 (stereo not drawn) [GSK1379716A],potency estimated from few doses,"ADCK3; compound concentrations: 100 nM and 1000 nM (sheet 'Samples'), CATDS: 8.9568558281788502E-2",1140 nM
same,potency estimated from few doses,AKT1,1780 nM
same,potency estimated from few doses,AKT2,1740 nM
same,potency estimated from few doses,AKT3; CATDS: 7.9002074728764499E-2,1420 nM
same,potency estimated from few doses,CAMK4,2280 nM
same,potency estimated from few doses,CSNK1A1,1850 nM
same,potency estimated from few doses,MAP2K1,1730 nM
same,potency estimated from few doses,MAP2K2,1610 nM
same,potency estimated from few doses,MAPK9,2160 nM
same,potency estimated from few doses,NQO1,1330 nM
same,potency estimated from few doses,PIM2,1500 nM
same,potency estimated from few doses,PYGL,1810 nM
same,potency estimated from few doses,RIOK2,2010 nM
same,potency estimated from few doses,SMC4,2160 nM
Cc1c(Cn2ccn3c(=O)nc(N4CCOCC4)cc23)cccc1C(F)(F)F [GSK2336394A],potency estimated from few doses,"ADCK3; compound concentrations: 100 nM and 1000 nM (sheet 'Samples'), CATDS: 0.28209603435573799",575 nM
same,potency estimated from few doses,AKT3; CATDS: 0.239087060290751,1030 nM
same,potency estimated from few doses,PIK3CB,54.2 nM
COc1cc(Nc2nccc(N3CCC(NS(=O)(=O)c4ccc(NC(C)=O)cc4)CC3)n2)cc(OC)c1OC [GSK1379825A],potency estimated from few doses,ADCK1,1000 nM
same,potency estimated from few doses,LIMK1,921 nM
same,potency estimated from few doses,NEK1,610 nM
same,potency estimated from few doses,NEK3,2360 nM
same,potency estimated from few doses,PIK3CG,547 nM
same,potency estimated from few doses,Q6ZSR9,1490 nM
same,potency estimated from few doses,ULK3,1280 nM
